The text below walks through data of PubChem BioAssay (NCATS).

A short description of assay [1]: qHTS profiling of the MIPE4 collection as inhibitors of Plasmodium falciparum (3D7) proliferation (AID 743344).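 Note: scaled between DMSO vehicle wells and 0.29 µM artemisinin as full inhibition.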 The conditions noted are these: P. falciparum 3D7 in erythrocytes, SYBR Green DNA fluorescence, 72 h; at 28.5 µM unless noted. In outline: (§1)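 Erythrocytes infected with P. falciparum (0.3% parasitemia, 2.5% hematocrit) incubated with compounds 72 h at 37 C, 5% CO2. Lysis with saponin/Triton buffer containing SYBR Green I, overnight at room temperature in the dark; DNA fluorescence (485/535 nm) normalised to 0.29 uM artemisinin and DMSO.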
For orientation: Quantitative high-throughput screening tests each substance at several concentrations.

The nature of assay [2]: qHTS profiling of the MIPE4 collection as inhibitors of Plasmodium falciparum (DD2) proliferation (AID 743345). The conditions noted are these: P. falciparum Dd2 in erythrocytes, SYBR Green DNA, 72 h; at 28.5 µM unless noted. The procedure, abridged: as §1
Assay [3] in a line: qHTS profiling of the MIPE4 collection as inhibitors of Plasmodium falciparum (DD2) proliferation (Rep 2) (AID 743346). The conditions noted are these: P. falciparum Dd2 in erythrocytes, SYBR Green DNA, 72 h; at 28.5 µM unless noted. In outline: as §1
The nature of assay [4]: qHTS profiling of the MIPE4 collection as inhibitors of Plasmodium falciparum (HB3) proliferation (AID 743347).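 Note: plate controls were DMSO vehicle wells for no effect and artemisinin wells for full effect.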 The following applies: P. falciparum HB3 in erythrocytes, SYBR Green DNA, 72 h; at 28.5 µM unless noted. In outline: as §1
Assay [5] in a line: High-throughput drug toxicity screening in the BPDCN cell line Gen2.2 (AID 1224824).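 Note: cells exposed to compounds for 48 h before reading.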 The following applies: Gen2.2 BPDCN cells; at 45.8 µM (top of the series) unless noted. The procedure, abridged:
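Seed 500 exponentially growing Gen2.2 cells/well; add compounds by pin tool; incubate 48 h, 37 °C, 5% CO2; add CellTiter-Glo, 15 min RT; read luminescence. % activity vs DMSO (100%) and bortezomib (0%).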

Assay [6] can be described thus: High-throughput drug toxicity screening in the BPDCN cell line Cal-1 (AID 1224825). The conditions noted are these: Cal-1 BPDCN cell viability, qHTS; at 45.8 µM (top of the series) unless noted. In outline:
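Exponentially growing Cal-1 cells, 500 per well in phenol red-free RPMI with 10% FBS, were exposed to compounds for 48 h at 37 °C, 5% CO2. Viability was read by CellTiter-Glo luminescence and normalised to DMSO (100%) and 9.2 uM bortezomib (0%).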

A short description of assay [7]: qHTS assay for measurement of the activity of small molecule inhibitors on Zika virus induced Caspase-3 activity in human iPSC derived neural progenitor cells (hNPCs) (AID 1224857; active = well fitted inhibition curve with a large enough effect; note: % of control where 0% means no effect; nearly all actives have a fitted effect of over 65% in size). In outline: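 Percent inhibition of virus-induced caspase-3/7 luminescence (Caspase-Glo), scaled between uninfected cells and Zika-infected cells. hNPCs received compound 1 hr before ZIKV at 2 FFU/cell, with 6 hours infection at 37 C.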

Assay [8] can be described thus: qHTS assay for measurement of the activity of small molecule inhibitors on Zika virus induced Caspase-3 activity in human astrocytoma cells (AID 1224859; active = well fitted inhibition curve with a large enough effect;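 note: plate controls were ZIKV-infected untreated cells for no effect and uninfected cells for full effect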). The procedure, abridged: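 Luminescent caspase-3/7 read-out (30 min reagent, room temperature) in human SNB-19 cells infected 6 h with ZIKV (2 FFU/cell) after 1 h compound pre-incubation; Data were normalised to uninfected and infected wells.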

A short description of assay [9]: qHTS Screen of the MIPE 4.0 Collection Against Ewings Sarcoma (TC32) (AID 1259256; active = well fitted inhibition curve with a large enough effect; note: nearly all actives have a fitted effect of over 45% in size; note: potency is the fitted concentration of half-maximal effect). The procedure, abridged:
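Compound titrations go onto adherent log-phase cells 4 h after seeding, incubate 48 h at 37C, then CellTiter-Glo luminescence reports viability relative to DMSO and cell-free controls.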

Inconclusive results are not listed. The source made the active and inactive calls. Unless noted, the rule behind the calls is not given here.

In assay [1], `CC(C)(C)NC(=O)Nc1cccc(Nc2ncc(F)c(NC(C)(C)CO)n2)c1` gave a parasite growth, % of DMSO control of 5.44%. Further, the parasite growth remaining, % of DMSO control (lower = more inhibition) in assay [2] was determined as 7.22%. For the same molecule, the parasite growth, % of control (lower = inhibition) in [3] was 7.73%. Also, in assay [4], the growth, % of control is 3.88%. Also, the cell viability, % of control (lower = more cytotoxic) in assay [5] came out at 235%. In [6], the viability (% of control) is 45.1%. Further, the Potency entry in assay [7] and in [8] was “inactive” throughout. The Potency in assay [9] is 2.35 µM (active).
As for `CC(C)(C)OC(=O)N[C@H]1CCCCCC=C[C@@H]2C[C@@]2(C(=O)NS(=O)(=O)C2CC2)NC(=O)[C@@H]2C[C@@H](OC(=O)N3Cc4cccc(F)c4C3)CN2C1=O`, the parasite growth, % of DMSO control in assay [1] came to 11.7%. The parasite growth remaining, % of DMSO control (lower = more inhibition) in [2] came out at 40.6%. Besides, the parasite growth, % of control (lower = inhibition) in assay [3] is 10.1%. For the same molecule, the growth, % of control in assay [4] is 4.63%. For the same molecule, the cell viability, % of control (lower = more cytotoxic) in assay [5] turned out to be 46.5%. For the same molecule, in assay [6], the viability (% of control) was determined as 99.3%. Also, the Potency entry in assay [7], in [8] and in assay [9] was “inactive” each time.
The molecule `C[C@]12CC[C@@H]3c4ccc(O)cc4CC[C@H]3[C@H]1C[C@@H](O)[C@H]2O` displayed a parasite growth, % of DMSO control in assay [1] of 87%. The parasite growth remaining, % of DMSO control (lower = more inhibition) in [2] came to 91.2%. Further, in assay [3], the parasite growth, % of control (lower = inhibition) is 76.7%. Moreover, in assay [5], the cell viability, % of control (lower = more cytotoxic) came to 77.1%. Besides, the viability (% of control) in assay [6] turned out to be 67.8%. For the same molecule, the Potency result in assay [7] and in assay [8] was “inactive” each time. In addition, the Potency in [9] was 26.4 µM (active).
As to `CON=C(C(=O)N[C@@H]1C(=O)N2C(C(=O)OCOC(=O)C(C)(C)C)=C(C=Cc3scnc3C)CS[C@H]12)c1csc(N)n1`, in assay [1], the parasite growth, % of DMSO control was found to be 60.4%. Besides, the parasite growth remaining, % of DMSO control (lower = more inhibition) in [2] stood at 96%. In assay [4], this molecule had a growth, % of control of 84.9%. Further, in assay [5], the cell viability, % of control (lower = more cytotoxic) is 90.5%. Further, the viability (% of control) in assay [6] was 115%. The Potency result in assay [7] and in assay [8] was “inactive” each time.
In the case of `C=C1C(=O)OC(CCCCCCCC)C1C(=O)O` (stereo unspecified), the parasite growth, % of DMSO control in assay [1] amounted to 50.6%. In assay [2], the parasite growth remaining, % of DMSO control (lower = more inhibition) was 76.2%. The growth, % of control in assay [4] is 61.5%. In addition, the cell viability, % of control (lower = more cytotoxic) in assay [5] was found to be 15.6%. For the same molecule, the viability (% of control) in assay [6] is 98%. Moreover, the Potency entry in assay [7] and in assay [8] was “inactive” in each case. The Potency in assay [9] is 26.4 µM (active).
The molecule `O=C1NC(=O)C(=Cc2ccc3c(c2)OC(F)(F)O3)S1` came in with a parasite growth, % of DMSO control in assay [1] of 86.7%. Moreover, the parasite growth remaining, % of DMSO control (lower = more inhibition) in [2] stood at 95.4%. For the same molecule, in assay [3], the parasite growth, % of control (lower = inhibition) is 126%. This molecule had a growth, % of control in [4] of 125%. In addition, in [5], the cell viability, % of control (lower = more cytotoxic) was found to be 54.2%. Also, the viability (% of control) in assay [6] is 83%. The Potency entry in assay [7] and in assay [8] was “inactive” throughout.
Molecule `N#C[C@H]1C[C@H]2C[C@@H]2N1C(=O)[C@@H](N)C12CC3CC(CC(O)(C3)C1)C2` registered a parasite growth, % of DMSO control in assay [1] of 97.9%. Also, in assay [2], the parasite growth remaining, % of DMSO control (lower = more inhibition) was found to be 103%. The parasite growth, % of control (lower = inhibition) in assay [3] worked out at 97%. The cell viability, % of control (lower = more cytotoxic) in assay [5] came out at 112%. Further, the viability (% of control) in assay [6] turned out to be 100%. The Potency entry in assay [7] and in assay [8] was “inactive” in each case. The Potency in assay [9] is 16.6 µM (active).
The molecule `Cc1[nH]c(C=C2C(=O)Nc3ccc(S(=O)(=O)Cc4c(Cl)cccc4Cl)cc32)c(C)c1C(=O)N1CCC[C@H]1CN1CCCC1` registered a parasite growth, % of DMSO control in assay [1] of 6.34%. The parasite growth remaining, % of DMSO control (lower = more inhibition) in assay [2] worked out at 8.07%. Further, the parasite growth, % of control (lower = inhibition) in [3] worked out at 12%. Also, the cell viability, % of control (lower = more cytotoxic) in [5] is 6.62%. In [6], the viability (% of control) turned out to be 2.43%. In addition, the Potency entry in [7] and in assay [8] was “inactive” each time. Besides, in assay [9], the Potency was 37.2 µM (active).
In turn, `NC(=O)c1cccc(-c2cc(Nc3ccc(OC(F)(F)F)cc3)ncn2)c1` gave a parasite growth, % of DMSO control in assay [1] of 12.3%. Moreover, the parasite growth remaining, % of DMSO control (lower = more inhibition) in [2] is 63.7%. For the same molecule, the parasite growth, % of control (lower = inhibition) in assay [3] amounted to 23%. Moreover, the growth, % of control in assay [4] came to 8.8%. The cell viability, % of control (lower = more cytotoxic) in [5] amounted to 370%. Moreover, the viability (% of control) in assay [6] is 77.2%. For the same molecule, the Potency result in assay [7] and in assay [8] was “inactive” in each case.
`COc1ccc2c(Oc3ccc(NC(=O)c4c(C)n(CC(C)(C)O)n(-c5ccccc5)c4=O)cc3F)ccnc2c1` yielded a parasite growth, % of DMSO control in [1] of 18.3%. In addition, the parasite growth remaining, % of DMSO control (lower = more inhibition) in assay [2] is 60.9%. In addition, the parasite growth, % of control (lower = inhibition) in assay [3] came out at 48.9%. For the same molecule, the growth, % of control in [4] turned out to be 13.8%. Also, the cell viability, % of control (lower = more cytotoxic) in [5] turned out to be 16.8%. Further, the viability (% of control) in assay [6] came out at 13.4%. Moreover, the Potency entry in [7] and in assay [8] was “inactive” each time.
